# Source: PubChem
# Only some compounds are listed: those with a hit (about 3.9% of all), similar ones and a draw of the others.
# PLCb3 inh – human PLC-beta3 inhibitors, primary screen, biochemical, fluorescence; actives 0.18% (n = 370,000); Purified PLC-beta3, fluorogenic substrate; inhibition, % at 12.2 µM; AID 720704, 2013; 1-phosphatidylinositol 4,5-bisphosphate phosphodiesterase beta-3 (Homo sapiens), Q01970; in the data active = inhibition above about 11%;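 also: 0% = median of compound wells on plate and 100% = full blocker control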
# Yeast superoxide – reduction of superoxide in aged yeast, primary screen, HTS. S. cerevisiae aged cells, superoxide DHE fluorescence; hits give low values. superoxide response (% of plate mean), % at 10 µM. actives 0.18% (n = 330,000). AID 2690, 2010;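 active = superoxide response under a set limit, about three screen SD below normal, cut at about 65% in these data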;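 also: yeast aged for seven days with compound at 30 °C before DHE staining; 100% = average MFI of all compound-treated wells on the plate with controls excluded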
# HIF activator – HIF pathway transcriptional activators, primary screen, cell-based, U2OS HRE-luciferase, luminescence. U2OS HRE-luciferase reporter; normalized: DMSO 0%, desferrioxamine 100%. activation, % at 7.5 µM (by protocol). actives 0.32% (n = 300,000). AID 1910, 2009;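 active = mean activation of at least 10% of the iron chelator positive control signal, with at least half of replicates also reaching 10%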
# AHR activator – AHR activators, primary screen, cell-based, luminescence, luciferase reporter, human | actives 2.5% (n = 320,000) | AHR-responsive luciferase reporter cells | activation, % at 5 µM | AID 2796, 2010; in the data active = activation above about 47%;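 also: 0% = vehicle wells and 100% = reference agonist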
# PLCg1 inh – PLC-gamma1 enzyme inhibitors, primary screen, biochemical, fluorescence, purified enzyme. actives 0.84% (n = 370,000). fluorogenic substrate. inhibition, % at 12.2 µM. 1-phosphatidylinositol 4,5-bisphosphate phosphodiesterase gamma-1 (Homo sapiens), P19174; in the data active = inhibition above about 9.5%
# sPLA2-III inh – human group III sPLA2 inhibitors, primary screen, biochemical, QFRET, BODIPY PC-A2 liposome substrate. QFRET BODIPY PC-A2 liposome hydrolysis, fluorescence. inhibition, % at 12.2 µM. actives 0.56% (n = 370,000). AID 743126, 2013;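 active = inhibition above mean plus 3 SD of compounds lying within the high and low control bounds, cut at about 19% in these data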;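 also: 0% = median of test compound wells and 100% = no enzyme DMSO wells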
# Target sequence (Q9NZ20 whole entry, looked up): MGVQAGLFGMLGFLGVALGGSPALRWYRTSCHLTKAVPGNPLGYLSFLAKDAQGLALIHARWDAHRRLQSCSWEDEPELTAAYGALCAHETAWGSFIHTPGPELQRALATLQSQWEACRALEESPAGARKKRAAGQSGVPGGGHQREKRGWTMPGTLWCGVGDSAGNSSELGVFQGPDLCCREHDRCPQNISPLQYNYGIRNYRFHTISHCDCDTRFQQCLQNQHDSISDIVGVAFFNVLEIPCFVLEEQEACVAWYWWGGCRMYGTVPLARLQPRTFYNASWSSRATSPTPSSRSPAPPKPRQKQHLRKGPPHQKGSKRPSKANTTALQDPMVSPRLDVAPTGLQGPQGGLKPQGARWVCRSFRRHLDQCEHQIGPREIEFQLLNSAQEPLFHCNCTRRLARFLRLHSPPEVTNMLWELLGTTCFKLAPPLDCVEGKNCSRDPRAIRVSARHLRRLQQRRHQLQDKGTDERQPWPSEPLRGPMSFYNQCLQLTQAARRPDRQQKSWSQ
# The depositor's hits bear a star; i = inactive; . = no result given.
SMILES,PLCb3 inh,Yeast superoxide,HIF activator,AHR activator,PLCg1 inh,sPLA2-III inh
O=C(NCCSc1c[nH]c2ccccc12)c1ccc2c(c1)OCO2,-3.1,90.1,0.2,50.5*,-2.2,-14.4
Cc1ccc(/C=C2\SC(=S)N(CCC(=O)NNC(=O)c3ccccc3O)C2=O)cc1,-6.0,112.4,-0.7,-0.5,0.2,9.0
COc1cc2ccccc2cc1C(=O)Nc1ccccc1N1CCCC1,-43.3,99.4,-0.9,19.3,-38.1,-6.3
C[C@H]1COc2cc(Br)ccc2S(=O)(=O)N1Cc1cn(CC2CCCCC2)nn1,1.8,.,.,.,1.3,-0.2
CCC(=O)Nc1ccc(/C(C)=N\NC(=O)c2ccc(C)s2)cc1,-3.6,101.1,1.1,54.0*,-2.1,-5.9
CNC(=O)c1[nH]cnc1C(=O)Nc1cccc(Cl)c1,6.2,118.3,.,54.8*,3.5,-1.6
O=C(OCCNc1nc(-c2ccccc2)nc2ccccc12)c1ccncc1,-2.9,94.4,0.1,47.5*,-3.9,-13.5
OCCCNc1ncnc2c1[nH]c1ccccc12,-10.9,97.3,0.1,22.6,-5.8,4.7
O=C1CC(N2CCCC2)=NC(=O)N1c1ccc(Br)cc1,-8.0,.,.,.,-7.0,-1.6
O=C(Nc1ccccc1N1CCN(C(=O)c2ccccc2)CC1)c1cccc(Cl)c1,-7.3,99.3,-0.4,7.3,0.6,-3.2
CCCC[C@H]1C2CC(OC(=O)NCc3ccc(Cl)cc3)C(C2)[C@H]2CCCCN21 (some centres not stated),3.9,.,.,.,0.4,2.8
CC(C)(C)CC(=O)Nc1cccc2c1CCCC2,0.4,123.4,-1.4,1.6,2.0,2.3
COc1ccc(CCNc2nc(-c3ccc(O)cc3)cs2)cc1OC,-10.1,108.4,-0.3,39.0,-4.4,-17.9
O=C(NC1CC1)C1=C[C@H](c2c[nH]c3ccccc23)C[C@H](OCCCCO)O1,-29.5,92.2,0.6,72.0*,-19.0,-0.4
Cc1ccc(OCC(=O)N(C)CC(=O)Nc2cccc(F)c2)cc1,-4.8,91.6,-0.6,-1.2,2.5,0.2
COc1ccc(Cl)cc1C(=O)NNC(=O)c1nn(C)c(=O)c2ccccc12,-23.7,95.7,.,65.7*,-14.9,1.7
C=CCNc1cccc2c1S(=O)(=O)N[C@H](CC(C)C)CO2,1.8,.,.,.,-0.4,4.7
COc1cnc(-c2ccccn2)nc1N(C)C,-14.0,102.8,78.2*,-4.2,-18.9,0.9
O=C1N2CCc3ccccc3C2CS(=O)(=O)N1CCc1ccccc1 (configuration not stated),2.7,.,.,.,0.5,0.9
O=C(CN1C(=O)C2CC=CCC2C1=O)Nc1ccc(F)cc1F (configuration not stated),-0.5,81.7,.,0.5,4.1,13.4
COc1ccc(OC)c(CNC(=O)C2CCCN(S(=O)(=O)N3CCC(C)CC3)C2)c1 (configuration not stated),-5.6,80.6,24.7*,9.4,1.2,2.1
CC1=NN(c2ccccc2)C(=O)/C1=C/c1ccc(Cl)cc1,3.4,100.2,-0.4,.,16.4*,2.4
CCn1cc(C2=NC(C(C)C)CO2)c2ccccc21 (configuration not stated),1.5,90.8,0.2,53.1*,0.9,4.7
CCn1cc(C(=O)O)c(=O)c2cnc(N3CCN(C(=S)NC(=O)c4ccccc4Cl)CC3)nc21,.,98.7,-0.2,3.5,.,.
CCC1=[N+](CC(=O)c2ccc(C)cc2)CCn2c(C)ccc21,-105.2,93.6,-0.6,71.0*,-103.9,-7.6
SMILES,PLCb3 inh,Yeast superoxide,HIF activator,AHR activator,PLCg1 inh,sPLA2-III inh
O=c1[nH]c2cc([N+](=O)[O-])c(NCCO)c([N+](=O)[O-])c2[nH]1,0.8,105.3,0.3,7.4,1.3,5.0
O=S1(=O)CCN2C(c3ccc4c(c3)CCCC4)=CSC2=N1,11.2*,106.0,0.0,2.8,0.9,5.6
O=P(c1ccccc1)(c1ccccc1)c1cnc2ccccn12,3.8,.,.,.,2.6,0.8
COCCNc1ncnc2c1[nH]c1ccccc12,-18.1,89.0,-0.7,74.0*,-10.1,8.0
O=C(OCCNc1nc(-c2ccccc2)nc2ccccc12)c1cccnc1,2.0,103.6,0.1,47.9*,2.0,-15.1
CCN(CC)c1ccc(/C=N/NC(=O)CNC(=O)C2COc3ccccc3O2)c(O)c1 (configuration not stated),-55.6,111.4,19.3*,10.5,-37.9,4.6
Cn1c(=N)n(CC(=O)c2ccc(Cl)c(Cl)c2)c2ccccc21,-12.8,84.5,-29.1,53.8*,-5.7,-1.9
Cc1noc(C(=O)Nc2cc(Cl)ccc2O)c1Cl,-7.4,86.2,0.2,55.7*,-0.8,-17.7
Cc1cccc(CN2CCN(C3CN(CCc4ccccc4)S(=O)(=O)C3)CC2)c1 (configuration not stated),2.5,.,.,.,9.1,-5.4
Cc1ccc2nc(SC(C)C(=O)N3CCOCC3)[nH]c2c1 (configuration not stated),-6.7,106.0,1.6,49.7*,2.3,6.6
CC(=O)Nc1ccc(NC(=O)CC2(CC(=O)N3CCOCC3)CCCC2)cc1,-8.1,.,.,.,0.3,9.7
CC(=O)Nc1cccc(-c2nc3ccccc3[nH]2)c1,-7.1,79.1,1.2,47.4*,-5.8,-0.5
CN1/C(=C\C(=O)COc2ccc3c(c2)OCO3)C(C)(C)c2ccccc21,-68.7,100.7,1.1,56.3*,-55.5,-1.1
O=C(OC12CCCN(C1)/C(=C/c1ccc(Cl)cc1)C2)C1CCCC1 (configuration not stated),2.9,.,.,.,-1.0,3.2
COC(=O)c1ccccc1NC(=O)c1sc(N)nc1C,-11.2,103.5,.,1.8,-5.4,-4.6
O=C(Nc1ccccc1F)c1oc2ccccc2c1NC(=O)C1CC1,-4.8,101.7,-1.2,57.0*,0.3,-2.6
Cc1cc(=O)oc2c1c(C)nn2-c1cccc(Cl)c1,-8.6,103.4,-0.8,71.4*,-1.4,3.9
C[C@@H]1CN([C@@H](C)CO)C(=O)CCCn2nncc2CO[C@H]1CN(C)Cc1ccc(Cl)c(Cl)c1,5.4,.,.,.,1.6,-2.0
COc1ccc(CCNCc2cc(C)n(-c3ccc(OC)cc3)c2C)cc1,-9.2,72.0,-36.8,2.3,-3.3,5.3
COc1ccc(-c2ccc3oc(-c4ccsc4)cc3c2)cc1,-1.7,94.2,0.4,57.1*,1.1,2.9
CCOC(=O)CCSc1nc(-c2ccc3c(c2)OCO3)cc(C(F)(F)F)c1C#N,-28.2,105.6,0.0,6.0,-21.1,1.1
COP(=O)(O)CCOCCC(CC(C)C)NC(=O)OCc1ccccc1 (configuration not stated),1.5,.,.,.,3.2,15.8
CNc1nc(-c2c[nH]c3ccccc23)cs1,-18.2,95.1,-0.6,46.6,-12.2,11.4
CN(CC(=O)Nc1ccc(F)c(F)c1F)C(=O)/C=C/c1ccc(Cl)cc1,0.2,105.3,224.9*,1.4,-1.0,-3.6
CC(C)(Oc1ccc(Cl)cc1)C(=O)NC1CCSC1=O (configuration not stated),.,86.5,-0.5,0.2,.,.
